# Rows were chosen to be rich in hits. Some 1.8% of all compounds tested hit in one or more screens of this group.
# F508del corr: CFTR F508del correction in bronchial cells. 350,000 tested, 0.36% active. CFBE cells, YFP halide quenching; stimulated with forskolin plus potentiator P3; % fluorescence drop versus neutral controls. activity (quench increase), % at 7.58 µM. AID 720511;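 active = mean added fluorescence quench of at least 8% versus neutral control, with both replicates also reaching 8%; inconclusive = only one of the mean or replicate conditions met; inactive = mean below 8% and not both replicates reaching 8%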;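 note: cells transiently co-express mutant CFTR-F508del with the halide-sensitive YFP; corrector assay measuring rescue of mutant channel to the surface after 24 h compound exposure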
# RAD54 branch: inhibitors of human RAD54 branch migration; RAD54 Holliday junction branch migration, FAM/BHQ fluorescence; 360,000 tested, 0.14% active; AID 602329; inhibition, % at 10.4 µM;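 active = mean normalized replicate activity at least 40 and at least half of replicates scoring 40 or more; inconclusive = only one of the two criteria met; inactive = mean below 40 and under half of replicates reaching 40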;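 note: 0% = median of neutral control wells and 100% = median of positive control wells; inhibitors cause a drop in the FAM fluorescence signal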
# INS-1E GSIS act: GLuc luminescence reporter in INS-1E cells, primary screen for activators of glucose-dependent secretion of insulin | INS-1E GLuc reporter insulin secretion, 2-3 h | activation, % at 16.6 µM | 370,000 tested, 0.61% active | AID 743287;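 active = lowest replicate activation of at least 40%, so every replicate reaches that level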;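 note: 0% = median of neutral control wells and 100% = median of IBMX positive control wells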
# RAD52 anneal inh: RAD52 (human) annealing inhibition | P43351 | recombinant RAD52 DNA annealing, FRET fluorescence | inhibition, % at 18.7 µM | 360,000 tested, 0.46% active | AID 651710;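 active = every replicate showing at least 50% inhibition; inconclusive = mean inhibition at least 50% but not in every replicate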
# Target sequence (P43351 whole entry, looked up): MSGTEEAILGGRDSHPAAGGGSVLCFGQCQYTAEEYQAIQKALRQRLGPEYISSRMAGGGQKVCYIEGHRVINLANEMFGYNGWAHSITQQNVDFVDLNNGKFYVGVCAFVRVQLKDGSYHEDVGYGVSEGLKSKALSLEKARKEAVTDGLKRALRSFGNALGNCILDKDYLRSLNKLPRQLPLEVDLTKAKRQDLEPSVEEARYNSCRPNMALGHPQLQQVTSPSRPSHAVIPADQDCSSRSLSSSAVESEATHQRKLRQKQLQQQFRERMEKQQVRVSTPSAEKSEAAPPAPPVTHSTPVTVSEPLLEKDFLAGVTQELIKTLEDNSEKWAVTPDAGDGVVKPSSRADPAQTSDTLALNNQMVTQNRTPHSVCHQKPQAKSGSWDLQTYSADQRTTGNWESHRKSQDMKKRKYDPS
# LGR2 inh: Drosophila LGR2 receptor signaling inhibition; 380,000 tested, 0.35% active; HEK293 LGR2, CRE-luciferase, bursicon-stimulated, 4 h; inhibition, % at 9.99 µM;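 active = drop in luminescence signal, shown as inhibition above about 50% in the replicate tests, limit read from the data, passing the limit was not always enough; inconclusive = probably only some replicates passing the limit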;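 note: agonist challenge used bursicon conditioned medium at about half maximal strength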
# EWS-Fli inh: inhibitors of EWS/Fli oncoprotein transcriptional activity | A673 NR0B1-luciferase reporter, viability-normalised | inhibition, % at 12.6 µM | 350,000 tested, 0.67% active;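 active = mean inhibition of at least 50% after viability correction, with every replicate also passing that limit; inconclusive = mean reaches 50% but only one of two replicates passes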;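 note: firefly luciferase signal divided by Alamar Blue viability fluorescence both relative to DMSO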
# DNA binder FP: DNA binding small molecules; 640 tested, 2% active; shares compounds with EWS-Fli inh; salmon sperm DNA acridine orange fluorescence polarization; AC35, µM (top dose mostly 68 µM), for the others: at the highest dose activity change, negative = DNA binding; AID 720586;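 active = fitted curve reaches a 35% signal fall AC35 below twice the sample's top valid tested dose, actives reach about 48 µM in these data; inactive = the rest, including activity in the rising direction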;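 note: lower polarization ratio signals compound binding to DNA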
# Starred values were filed as active, the others as inactive; ? = inconclusive; . = not tested or not shown.
SMILES,F508del corr,RAD54 branch,INS-1E GSIS act,RAD52 anneal inh,LGR2 inh,EWS-Fli inh,DNA binder FP
C(=N\Nc1ccc2ccccc2n1)/c1ccc2c(c1)OCCO2,3.9,2.5,33.2,-40.6,87.6*,85.9*,-13.9%
CCOc1ccc(NC(=O)C(=O)N/N=C\c2ccc(CNS(=O)(=O)c3ccccc3)o2)cc1,.,-3.4,4.7,-4.8,17.6,86.5*,8.9%
COc1cc(C(c2c(C)[nH][nH]c2=O)c2c(C)[nH][nH]c2=O)ccc1OC(C)C,.,9.5,-15.1,11.4,5.6,77.9*,-15.9%
N=c1ccn2c(n1)O[C@H]1[C@H](O)[C@@H](CO)O[C@H]12,5.4,-15.8,13.0,-6.4,1.4,53.0*,-17.7%
COc1ccc(NC(=S)N=Nc2c(O)[nH]c3ccccc23)cc1,5.0,3.8,1.4,0.5,-15.5,55.5*,-11.0%
Cn1c(CCNC(=O)c2cc(COc3ccc(F)c(F)c3)on2)nc2ccccc21,-5.1,-2.1,4.9,-13.3,-19.5,-55.7,.
CS(=O)(=O)N1CCC(C(=O)Nc2ccc(Cl)c(C(F)(F)F)c2)CC1,.,1.6,.,.,.,.,.
CCNC(=O)c1cc2c(c(-c3cccc(-c4cccc(OC)c4)c3)n1)[C@@H](CCO)N([S@](=O)C(C)(C)C)C2,1.6,-3.7,0.8,-6.3,2.9,2.9,.
COc1ccc(S(=O)(=O)N2CC[C@@H]3[C@@H](CO)Nc4ccc(-c5ccc(C#N)cc5)cc4[C@@H]32)cc1,9.7*,3.9,-7.3,10.5,-1.1,60.3*,-9.5%
CC1CN(S(=O)(=O)c2cccc(C(=O)NN3CCN(C)CC3)c2)CC(C)O1 (stereo not drawn),.,4.5,14.8,.,-0.6,.,.
COc1ccc(-c2cnc3c(NC=O)cc(-c4ccccc4OC)cn23)cc1OC,3.2,-4.1,47.8,14.5,-26.4,58.4*,-4.7%
O=C(Nc1cc(F)ccc1F)N1CC(=O)N2[C@H](C1)[C@H](c1ccc(C#CC3CCCCC3)cc1)[C@@H]2CO,0.0,.,-7.7,-14.9,11.6,-4.3,.
Cc1cc(C)c(S(=O)(=O)c2ccc(C(C)(C)C)cc2)c(Cl)n1,.,-0.6,-2.8,-13.6,0.7,3.8,.
O=C(/C=C/c1c[nH]c2ccccc12)c1ccccc1,.,10.7,-8.9,.,-70.1,.,.
Cc1nn(CC(=O)N(C)C2CCC(C)CC2)c(C)c1S(=O)(=O)N(C)C (stereo not drawn),-3.5,-7.3,10.2,-6.2,-10.4,-3.6,.
COc1ccc(C(=O)OCC(=O)Nc2ccc(Cl)c(C(F)(F)F)c2)c(OC)c1OC,.,-2.4,-20.7,-4.9,1.6,73.0*,6.0%
COc1ccc([Si](C)(C)[C@H]2[C@H](CCO)O[C@@]3(C(=O)N(c4ccccc4)c4ccccc43)[C@@H]2C)cc1,0.6,1.0,.,13.4,.,57.9*,1.9%
Cn1ccc2cc(-c3ccc4ncnc(NCc5cccs5)c4c3)ccc21,-0.2,-10.7,.,-25.6,.,50.8*,-12.7%
Cc1ccc(N2C(=O)C(NC(=O)c3ccccc3F)(C(F)(F)F)C3=C2CC(C)(C)CC3=O)cc1 (stereo not drawn),-1.5,-2.2,-11.6,-11.6,20.8,-3.7,.
Cc1ccc(/C=C(/C#N)C(=O)NC(=O)Oc2ccccc2)cc1,1.5,-7.8,50.5,-9.1,-6.0,5.9,.
Cc1cc(C)nc(Nc2ncc(O)n2-c2ccccc2)n1,.,.,2.2,.,-4.4,.,.
C[C@@H]1CN([C@@H](C)CO)C(=O)c2cc(NC(=O)c3ccccc3)ccc2O[C@@H](C)CCCCO[C@H]1CN(C)C(=O)Nc1cccc2ccccc12,2.0,-0.8,15.9,-16.7,25.8,71.0*,4.9%
Nc1nc(N)c2cc(Sc3ccc4ccccc4c3)ccc2n1,-2.1,8.8,.,-3.2,18.5,68.9*,-4.4%
CCCCc1c(Cc2ccccc2)ncn1CCc1ccccc1OC,5.6,.,174.3*,-5.2,37.2,54.5*,-12.8%
COc1ccc2oc(C(=O)NCCc3ccccc3)c(C)c2c1,0.9,7.0,1.6,-17.4,?,68.7*,-12.1%
SMILES,F508del corr,RAD54 branch,INS-1E GSIS act,RAD52 anneal inh,LGR2 inh,EWS-Fli inh,DNA binder FP
CC(=O)Nc1ccc(OCCC[n+]2ccccc2)cc1,0.7,.,.,1.1,19.4,13.3,.
O=[N+]([O-])c1cnc2ccccc2c1,3.8,-2.5,1.4,0.6,2.6,0.3,.
CC1CCC(NS(=O)(=O)c2cccc3nsnc23)CC1 (stereo not drawn),2.9,-5.6,2.2,-4.5,0.7,5.3,.
Cc1cccc(/C=N/Nc2ccc3ccccc3n2)c1,-2.0,.,30.9,-21.7,79.3*,74.1*,-0.7%
COc1ccc(C(=O)NCCNc2nc3cc(C)cc(C)c3cc2C#N)c(OC)c1,-3.5,.,9.3,-65.8,15.3,66.8*,-9.6%
Cc1ccc(S(=O)(=O)Nc2ccc3c(c2)C(=O)N([C@@H](C)CO)C[C@@H](C)[C@H](CN(C)Cc2ccc(C(F)(F)F)cc2)OCCCC[C@H](C)O3)cc1,1.8,-0.4,-3.3,2.2,31.3,68.6*,-21.3%
CCOC(=O)c1ccc(-c2c(-c3ccc(OC)cc3)oc(=O)c3cc(OC)c(OC)cc23)cc1F,1.5,-9.0,18.0,-5.8,-8.1,-9.0,.
COc1ccc(N2CCN(Cc3nc4cc(Cl)ccc4c(=O)[nH]3)CC2)cc1,0.4,.,3.5,-6.1,-13.2,-4.5,.
Cc1c(Cl)cccc1NC(=O)CCC(=O)N/N=C/c1ccc[nH]1,0.3,.,.,-12.2,10.0,57.8*,-12.9%
CS(=O)(=O)N1CCCC(C(=O)Nc2ccccc2Cl)C1 (stereo not drawn),0.6,-4.4,2.1,-10.0,1.3,5.5,.
CCOc1ncccc1C(=O)Nc1cccc(S(=O)(=O)N2CCCCC2)c1,1.3,-9.6,2.1,-1.1,-24.5,22.8,.
Cc1ccc(/C=N/Nc2ccc3ccccc3n2)o1,0.4,11.6,25.2,-33.2,?,52.8*,-1.9%
O=C1CC(c2ccccc2)=C(c2ccccc2)C1,.,-3.0,.,-5.9,5.3,5.6,.
CC(C)(C)C(=O)Cn1ncc(Cl)c(Cl)c1=O,2.4,.,-16.1,-3.7,.,75.2*,-4.1%
O=C(Nc1ccc(F)cc1)N1CC(=O)N2[C@@H](CO)[C@@H](c3ccc(C#Cc4cccnc4)cc3)[C@@H]2C1,-3.3,.,-13.9,-6.5,26.8,0.9,.
Cc1ccc(N2CCN(C(=O)c3cc(COc4c(C)cccc4C)on3)CC2)c(C)c1,-3.0,-9.7,-8.5,-8.7,-7.4,0.6,.
COc1ccc(S(=O)(=O)N=Nc2c(O)[nH]c3ccccc23)cc1,-3.9,.,5.5,-15.3,.,53.3*,-7.0%
C[C@@H]1CCCCO[C@H](CN(C)Cc2ccc(C(=O)Nc3ccccc3N)cc2)[C@@H](C)CN([C@H](C)CO)C(=O)c2cc(NS(=O)(=O)c3ccccc3)ccc2O1,3.7,.,4.1,-13.2,12.0,-4.5,.
N#Cc1cccc(-c2ccc(C3[C@H]4CNC[C@@H]3N4S(=O)(=O)c3ccccc3)cc2)c1 (stereo partly drawn),0.4,.,-7.6,16.8,1.1,3.4,.

# Screening results as filed in PubChem.
